Source: PubChem BioAssay
Rows were chosen to be rich in hits. Some 4.7% of all compounds tested hit in one or more screens of this group.
PfHsp90 yeast 2 – growth inhibition of yeast expressing Plasmodium Hsp90 | AID 504621 | S. cerevisiae expressing PfHsp90, BacTiter-Glo ATP, 48 h; yeast lacking PDR1 and PDR3 efflux regulators | inhibition, % at 9.4 µM | hit rate 0.32% among 310,000;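 active = every replicate shows inhibition above about 80%, whatever the replicate mean, limit read from the data; inconclusive = mean inhibition reaches the set limit but some replicate falls short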;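 note: 0% = DMSO neutral controls and 100% = 20 µM radicicol positive controls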
SKKanGAS inh – SKKanGAS growth inhibition; S. pyogenes SKKanGAS, kanamycin growth, BacTiter-Glo, 6 h; inhibition, % at 7.5 µM; hit rate 1.3% among 300,000; AID 1662;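 active = mean replicate score, as percent of positive control median, at least 50; inconclusive = mean below 50 but one replicate at or above 50; inactive = mean and every replicate below 50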;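 note: strain carries kanamycin resistance gene driven by streptokinase promoter and grows in 40 µg/ml kanamycin; loss of luminescence reflects streptokinase promoter inhibition or plain growth inhibition; 0% = median of DMSO wells and 100% = positive control at its reference dose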
TIM10 inh – TIM10 yeast growth inhibition. inhibition, % at 10 µM. S. cerevisiae TIM10 strain growth, BacTiter-Glo luminescence, 24 h. hit rate 1.4% among 330,000. AID 463195;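 active = inhibition of 40% or more at the single tested concentration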;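 note: wild-type TIM10 isogenic control strain grown at permissive 25 °C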
Calb FLC – C. albicans growth modulation with fluconazole | C. albicans CaCi-2 (fluconazole-resistant clinical isolate) + fluconazole, Alamar Blue growth, 48 h | growth inhibition, % (test concentration not listed) | hit rate 0.57% among 300,000;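 active = growth inhibition above about 58% in most replicates, limit read from the data, passing the limit was not always enough; inconclusive = exactly half the replicates above a set limit; inactive = most replicates below a set limit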;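 note: all wells also contain fluconazole at 8 µg/ml as a sub-toxic cotreatment; 0% = median of DMSO wells and 100% = median of geldanamycin control wells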
tim10-1 inh – growth inhibitors of tim10-1 mutant yeast | S. cerevisiae tim10-1 ts strain growth, BacTiter-Glo, 24 h | AID 463190 | inhibition, % at 20 µM | hit rate 2.2% among 330,000;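 active = inhibition of at least 40%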;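 note: mutant grown at 25 °C; 0% = DMSO wells with yeast and 100% = wells holding no yeast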
tim23-1 inh – inhibits growth of tim23-1 mutant yeast; AID 463212; inhibition, % at 20 µM; S. cerevisiae tim23-1 growth, BacTiter-Glo luminescence, 24 h; hit rate 1.3% among 330,000;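 active = growth inhibition of the mutant yeast at or above 50%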;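 note: temperature-sensitive mutant grown at 25 °C; plate controls were DMSO-treated mutant yeast for no effect and medium wells lacking yeast for full effect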
* hit, by the source's call; ? = inconclusive; . = no result shown.

SMILES | PfHsp90 yeast 2 | SKKanGAS inh | TIM10 inh | Calb FLC | tim10-1 inh | tim23-1 inh
O=C(CCC(=O)Nc1ccc(Br)cc1)N/N=C/c1ccccc1O | -18 | 83* | 20 | . | -2 | 17
N/C(=N\OC(=O)CCCc1ccccc1)c1ccc(Br)cc1 | -4 | 1 | 23 | 0 | 25 | 19
O=C(CCn1cnc(-c2ccccc2)c1-c1ccccc1)N/N=C/c1ccc(O)cc1 | 5 | 13 | 11 | 20 | 10 | 13
COc1cc2cnc(-c3ccccc3)c(C(=O)c3ccc(F)cc3)c2cc1OC | 85* | . | 0 | . | 8 | 47
COCCNC(=O)CCCn1c(=O)c2cc(OC)c(OC)cc2n(CC(=O)NCCC2=CCCCC2)c1=O | -7 | -19 | 10 | 51* | 12 | 9
CN1C(=O)/C(=C/c2cccc(Cl)c2)Sc2ccc(C(=O)N3CCOCC3)cc21 | -21 | ? | 10 | 15 | 8 | 11
COc1ccc(NC(=O)c2cc3ccccc3o2)cc1S(=O)(=O)N1CCCCC1 | -9 | . | -16 | . | -16 | -2
N#C/C(=N\Nc1ccc(Cl)cc1)C(N)=S | -24 | 97* | 13 | 4 | 19 | 40
COc1ccc(S(=O)(=O)Nc2cc3c4c(c2)CCC(=O)N4CCC3)cc1C | 5 | 7 | 15 | -8 | 3 | -5
CCc1ccc(S(=O)(=O)N2CCN(c3ncccn3)CC2)cc1 | 25 | 1 | 7 | -3 | 22 | 30
Nc1ccn(C2OC(COC(=O)C34CC5CC(CC(C5)C3)C4)C(O)C2O)c(=O)n1 (stereo unspecified) | 12 | . | . | . | . | .
COc1ccc(-c2csc3ncnc(N4CCN(c5ccccc5Cl)CC4)c23)cc1 | -24 | 55* | 1 | -14 | 16 | 18
Fc1ccc(-c2cc3nc4c(c(N5CCOCC5)n3n2)CCCC4)cc1 | -23 | -1 | 10 | -3 | 32 | 43
O=C(c1cc(COc2c(F)cccc2F)on1)N1CCN(C2CCCCC2)C(=O)C1 | -7 | -1 | -8 | -4 | 22 | 24
Cc1nc2c(c(=O)n1CCC1=CCCCC1)c1nc3ccccc3nc1n2/N=C/c1ccco1 | -4 | 39 | 10 | -22 | -6 | 4
CCc1cc(=S)n2c([nH]c3ccccc32)c1C#N | 47 | 35 | 15 | 97* | 20 | 18
Cc1ccc(/C=C2/Sc3ccc(C(=O)N4CCN(C)CC4)cc3NC2=O)cc1 | 20 | 54* | 14 | 25 | 25 | 28
O=C(COC(=O)c1ccc([N+](=O)[O-])s1)Nc1ccc(Cl)cn1 | -18 | -2 | 39 | -1 | 24 | -146
COc1ccc(/C=C/C(=O)NC(=S)NNC(=O)c2ccco2)cc1 | 4 | 78* | 0 | -13 | -2 | -19
O=C(CCCN1C(=O)/C(=C\c2cccs2)SC1=S)Nc1cc([N+](=O)[O-])ccc1O | 2 | 73* | -16 | -6 | -9 | 3
Cc1ccc(C)c(-c2cc(C(=O)Nc3sc(C)c(C)c3C(N)=O)c3ccccc3n2)c1 | -7 | 70* | 39 | -3 | 31 | 40
Cc1cc(Br)c2[nH]cc(CCNC(=O)c3ccco3)c2c1 | 1 | 0 | 21 | 15 | 33 | 33
O=C(CSC(=S)N1CCN(c2ccccc2)CC1)Nc1nc(-c2ccccc2)c(-c2ccccc2)o1 | -1 | -2 | 9 | -9 | 8 | 13
O=C(CCN1C(=O)/C(=C/c2ccccc2Cl)SC1=S)NNC(=O)c1ccccc1O | -24 | 60* | 5 | 0 | 3 | -5
CC(C)N(Cc1ccccc1)C(=O)C1CCCN(c2ncnc3c2nc2n3CCCCC2)C1 (stereo unspecified) | 19 | -7 | 10 | -3 | 31 | 25
SMILES | PfHsp90 yeast 2 | SKKanGAS inh | TIM10 inh | Calb FLC | tim10-1 inh | tim23-1 inh
C=CCn1c(C)cc(C(=O)CSc2nc(N)cc(N)n2)c1C | 6 | 0 | 19 | 108* | 5 | 2
C/C(N)=C(/C#N)C(=O)CSc1nc2scc(-c3ccccc3)c2c(=O)n1C | 3 | 62* | 24 | 0 | 14 | 2
CCCCn1c(N)c(N(CCC(C)C)C(=O)C2CCCN(C(=O)c3ccc(Cl)cc3)C2)c(=O)[nH]c1=O (stereo unspecified) | 9 | -5 | -4 | 0 | -1 | 10
CCn1c(COc2ccc(=O)n(-c3ccccc3)n2)nnc1SCc1cccc(OC)c1 | -31 | 5 | 27 | 85* | 31 | 11
O=C(Nc1ccc(F)cc1F)c1ccc2ncsc2c1 | -4 | 0 | 9 | -14 | 7 | 3
CC(C)(C)c1ccc(OCCNCc2ccccc2)cc1 | 16 | -4 | -1 | 13 | -1 | 8
CC(C)c1ccc(C(C)NC(=S)NC2CCCCC2)cc1 (stereo unspecified) | 0 | 38 | 22 | -27 | 27 | 31
CC(C)C(C(=O)Nc1nccs1)c1ccc(Cl)cc1 (stereo unspecified) | -57 | 60* | -10 | 20 | -5 | 15
Cc1ccc(NS(=O)(=O)c2ccc(CCC(=O)NCCO)cc2)cc1 | -2 | -3 | -12 | 112* | 17 | 2
C=CCSc1nnc(NC(=O)C2CC(=O)N(Cc3ccc(C)cc3)C2)s1 (stereo unspecified) | -1 | . | 11 | . | 8 | 8
CC1(C)CC(N2CCCC2)=CC(=[N+]2CCCC2)C1 | -7 | -6 | 0 | 120* | 3 | 18
CC(C)NC(=O)c1ccc(COc2ccc(C(C)(C)C)cc2)o1 | 0 | 5 | -21 | 6 | 14 | 7
CC(C)c1c(O)ccc2c1CC[C@H]1C(C)(C)CCC[C@]21C | 113* | . | . | . | . | .
COc1cc(OC)c(C(=O)OCC(=O)N2CCOCC2)cc1OC | 4 | -5 | 4 | 2 | -2 | -4
COC(=O)c1ccc(NC(=S)NC(=O)c2cc(-c3ccccc3)nc3ccccc23)cc1 | -1 | 8 | 16 | 4 | 25 | 17
CC1=NN(C(=O)c2ccccc2F)C(O)(c2ccc(Cl)cc2)C1 (stereo unspecified) | 1 | 5 | -3 | -11 | 9 | 17
CC(C)/C(=N/Nc1ccccc1[N+](=O)[O-])c1ccccc1 | 3 | 56* | -11 | 1 | 14 | 21
O=C(Oc1cc2oc(=O)cc(-c3ccccc3)c2cc1Cl)C1CCCCC1 | -160 | 7 | 13 | 77* | 31 | 36
O=c1c2c(nc3c(-c4ccc(Cl)cc4)c[nH]n13)CCCC2 | -3 | 71* | 21 | 5 | 22 | 7
CCOC(=O)CSc1nnc(NC(=O)CN2CCCCC2)s1 | -10 | -4 | -4 | 2 | -11 | 3
O=C(Nc1nc2ccccc2[nH]1)c1cccc(Cl)c1 | -20 | 64* | 1 | -4 | 4 | 10
COc1ccc(C(=O)CSc2nnc(-c3ccc(C)cc3)o2)cc1 | . | -8 | -15 | 3 | 13 | -10
COCCN(C(=O)c1cc(Cl)ccn1)c1c(N)n(Cc2ccccc2)c(=O)[nH]c1=O | -17 | . | -7 | . | -2 | 1
